Experimental data from PubChem BioAssay (NCATS).
Inconclusive results are not listed. Entries that show only a call come without a potency. Active and inactive are the calls of the source. Calls follow the shape of the dose curve; as a rule, active = well fitted inhibition curve with a large enough effect; inconclusive = small, poorly fitted or top-dose-only effect; inactive = no such curve, though single readings can be large or run the other way.

Columns and labels:
[1] = system: Zika virus NS2B-NS3 protease (unlinked complex); test: Primary screen GU Rhodamine qHTS for Zika virus inhibitors: Unlinked NS2B-NS3 protease assay (AID 1347159); also: nearly all actives have a fitted effect of over 60% in size
Method in brief: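 Compounds, tested up to 114 microM, were incubated for 15 minutes with 25 nM unlinked NS2B-NS3 protease at pH 8.0. Cleavage of 1.5 microM Rhodamine110 substrate was then followed by fluorescence for 15 minutes.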

[2] = system: Zika virus NS2B-NS3 protease (linked construct); test: Primary screen NINDS Rhodamine qHTS for Zika virus inhibitors (AID 1347160); also: nearly all actives have a fitted effect of over 55% in size
Method in brief: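 Percent inhibition, normalized to uninhibited and enzyme-free controls, is fitted to a 4-parameter Hill equation. Fluorescence change comes from a 15-min cleavage of 1.5 microM bis-peptide Rhodamine110 substrate by 25 nM linked NS2B-NS3 at room temperature.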
Potency is read from the fitted curve at half-maximal effect.

SMILES | Potency [1] | Potency [2]
CCCCNc1ncc(C(=O)NCc2ccc(-n3ccnc3)cc2)c(NC2CCC(O)CC2)n1 (stereo not given) | inactive | inactive
C=C1CC[C@@H]2[C@](C)(CO)[C@H](O)CC[C@@]2(C)[C@@H]1C/C=C1/C(=O)OCC1O (stereo not given in full) | inactive | inactive
CN(C)C(=O)NC1(c2ccccc2)CCN(CCC[C@]2(c3ccc(Cl)c(Cl)c3)CCCN(C(=O)c3ccccc3)C2)CC1 | inactive | inactive
O=c1[nH]c2ccccc2n1CCN1CCN(c2cccc(C(F)(F)F)c2)CC1 | inactive | inactive
CS(=O)(=O)Nc1ccc2oc3c(OC(F)F)ccc(C(=O)Nc4c(Cl)cncc4Cl)c3c2c1 | inactive | inactive
C=CC(=O)Nc1cccc(Nc2nc(Nc3ccc(OCCOC)cc3)ncc2F)c1 | inactive | inactive
O=C(Nc1nc2ccc([N+](=O)[O-])cc2s1)C1CCCCC1 | inactive | 
COc1c2c(c(C)c3c1C(=O)OC3)O[C@@]1(C)C[C@@H](OC(C)=O)[C@]34O[C@](OC)(CC[C@]3(C)[C@H]1C2)OC4(C)C | inactive | inactive
C=CCCN1CCC2(CC1)CN(C(=O)c1c(F)cccc1F)c1ccc(Cl)cc12 | inactive | inactive
CCCC1(CCC)CCC2(CCN(CCCN(CC)CC)C2)CC1 | inactive | inactive
O=C(CN1C2=NCCN2c2ccccc21)c1ccc(-c2ccccc2)cc1 | inactive | inactive
COc1ccccc1N1CCN(CC(C(=O)NC(C)(C)C)c2ccccc2)CC1 (stereo not given) | inactive | inactive
COc1cccc(N2CCN(C3=Nc4c(F)cccc4[C@H](CC(=O)O)N3c3cc(C(F)(F)F)ccc3OC)CC2)c1 | 25.1 µM (active) | 
CC1(C)CN(C(=O)c2ccc(-c3cccc4nc(NC(=O)C5CC5)nn34)cc2)C1 | inactive | inactive
CC(C)NC(=O)N1CC[C@H](N=C2Nc3cc(F)ccc3N(CC(F)F)c3ccc(Cl)cc32)C1 | inactive | inactive
CN(c1ccc(NC(=O)Nc2ccccc2)cc1)S(=O)(=O)c1cnn(-c2ccc(F)cc2)c1 | inactive | inactive
COc1ccnc(CS(=O)c2nc3cc(OC(F)F)ccc3[nH]2)c1OC (stereo not given) | inactive | 
COc1ccc(N2CCN(C(=O)c3cc4c(s3)-c3ccccc3S(=O)(=O)C4)CC2)cc1 | inactive | inactive

SMILES | Potency [1] | Potency [2]
COc1ccc(CNc2nc(N(CCO)CCO)nc3c2ncn3C(C)C)cc1 | inactive | inactive
C/C=C/C=C/c1cc2c(C=O)c(O)c(CC=C(C)C)cc2o1 | 12.6 µM (active) | 17.8 µM (active)
CCCCNc1ncc2c(-c3ccc(S(=O)(=O)N4CCOCC4)cc3)nn(C3CCC(O)CC3)c2n1 (stereo not given) | inactive | inactive
CC1(CO)CC2C(O)C3=C(CC(C)(O)C2C1)C(=O)OC3 (stereo not given) | inactive | inactive
C/C=C/C1=CC2=C(CO1)C(=O)C(C)(OC(=O)c1c(C)cc(O)cc1OC)C(O)C2 (stereo not given) | inactive | inactive
COc1ccc(S(=O)(=O)Nc2cc(Cl)cc(Cl)c2OC)cc1N1CCNCC1 | inactive | 
Cn1ncc(Cl)c1-c1cc(C(=O)N[C@H](CN)Cc2ccc(F)c(F)c2)sc1Cl | inactive | 
Nc1nc(OCc2cc(Br)cs2)c2[nH]cnc2n1 | inactive | inactive
Nc1ncnc2c1c(-c1ccc(Cl)cc1)nn2-c1cccc(-c2cnnn2Cc2cccc(-c3ccccc3)c2)c1 | inactive | inactive
O=C(NC[C@H]1CN(c2ccc(N3CCOCC3=O)cc2)C(=O)O1)c1ccc(Cl)s1 | inactive | inactive
CCC(C)C1NC(=O)C(Cc2ccccc2)NC(=O)C(CCCCCC(=O)C(O)CO)NC(=O)C2CCCCN2C1=O (stereo not given) | inactive | inactive
Cc1cc(C)nc(SCC(=O)Nc2ncc(Cc3cccc4ccccc34)s2)n1 | inactive | inactive
C=C(C=O)[C@]1(O)C[C@@]2(C)C(=CC1=O)C=C[C@H](OC(=O)/C=C/C=C/[C@H](C)CC)[C@@H]2C | 8.91 µM (active) | 
CNc1cccc(CCOc2ccc3c(c2)CN(CC(F)(F)F)C(=O)[C@H](CC(=O)O)C3)n1 | inactive | inactive
CC/C(C)=C/C(=O)OC1C(OC2(C)CCC3C(C4C(C)CCC42)C3(C)C)OC(C)C(O)C1O (stereo not given) | 14.1 µM (active) | 
C=C(C)C(=O)OC1CC(CO)CCC/C(CO)=C/C2OC(=O)C(=C)C21 (stereo not given) | inactive | inactive
O=C1Nc2ccccc2-c2nc3ccccc3c(=O)n2-c2c(O)cccc21 | inactive | inactive
COC(=O)c1cc2c(C(F)(F)F)cc(-c3ccccc3)cc2n1O | 12.6 µM (active) | 15.8 µM (active)
